From PubChem BioAssay
Calls of active or inactive are those of the source.
Note: test concentration not given here.

Test: basal 3T3-L1 adipocyte mitochondrial potential changes, profiling panel, cell-based, JC-1 fluorescence, 3T3-L1 adipocytes, 24 h, 100 nL compound (AID 1168)
Conditions: JC-1 mitochondrial fluorescence, higher = more signal, called active from +8 up or from −8 down
For `CC(C)(C)OC(=O)CC[C@@]1(C(=O)NCCN2CCOCC2)N=C(c2ccc(OCCCO)cc2)O[C@@H]1c1ccccc1CN=[N+]=[N-]`, the z-score was -0.916 (inactive). In the case of `CC(C)NC(=O)[C@@]1(C)c2ccccc2C(=O)N(Cc2ccccc2)[C@H]1c1ccc(CO)cc1`, the z-score is reported as 1.49 (inactive). For `CN(C)c1ccc(C(O)C2C=CC3C(=O)N(Cc4ccccc4)C(=O)C3N2n2cnnc2)cc1` (configuration not stated), the z-score was 0.522 (inactive). For `COc1ccc(C(=O)Nc2ccc(CN3C(=O)[C@@]4(O[C@@H](CCn5cc(CCO)nn5)[C@H]([Si](C)(C)c5ccc(OC)cc5)[C@H]4C)c4ccccc43)cc2)cc1`, the z-score was -0.201 (inactive). With `CC(C)C[C@H]1NC(=O)C([C@@H](C)OCc2ccccc2)NC(=O)[C@@]23C(=O)N[C@@H](Cc4ccccc4)C2[C@H](C)[C@@]2(C)O[C@H]2C3/C=C/C/C=C\CNC1=O` (some centres not stated) the z-score was 0.679 (inactive). With `COc1ccc([Si](C)(C)[C@@H]2[C@@H](CC(=O)N3CCC[C@H]3CO)O[C@]3(C(=O)N(Cc4cccc(N5CCCCC5=O)c4)c4ccccc43)[C@H]2C)cc1` the z-score was -0.191 (inactive). In the case of `CO[C@H]1O[C@H](CO)[C@@H](OC(=O)Nc2ccccc2-c2ccccc2)[C@H](OC(=O)Nc2ccccc2)[C@H]1OC(=O)Nc1ccccc1`, the z-score is reported as 0.877 (inactive). For `CCCCC(O)C1C=CC2C(=O)N(c3ccccc3)C(=O)C2N1Nc1ccc([N+](=O)[O-])cc1` (configuration not stated), the z-score was -1.08 (inactive). For `C=CCNC(=O)[C@@H]1[C@H]2C(=O)O[C@H](c3ccccc3)[C@H](c3ccccc3)N2[C@H](c2ccc(OCCO)cc2)[C@@]12C(=O)Nc1ccc(C#CC3(O)CCCCCC3)cc12`, the z-score was -0.848 (inactive). For `CN1C(=O)C2C(C1=O)C1C=C(c3ccc(CO)cc3)C2C(C2CC2)N1C` (configuration not stated), the z-score was -0.768 (inactive). For `COC(=O)[C@@]1(Cc2ccc(F)cc2)[C@H]2c3cc(C(=O)N4CCCC4)n(Cc4ccccn4)c3C[C@H]2CN1C(=O)c1ccccc1`, the z-score was -0.474 (inactive). For `NC(=O)N1C(=O)C2C(C1=O)C1C=C(CCCO)C2C(c2ccc(CN3CCCC3)cc2)N1Cc1cc2c(cc1Br)OCO2` (configuration not stated), the z-score was -0.472 (inactive). With `CCCCN1CC=CC23O[C@@H]4/C=C\CCCOC(=O)C4[C@H]2C(=O)N(C(CO)C(C)C)[C@@H]3C1=O` (some centres not stated) the z-score was -0.525 (inactive). For `O=C1O[C@H](c2ccccc2)[C@H](c2ccccc2)N2[C@H]1[C@@H](C(=O)N1CCN(c3ncccn3)CC1)[C@]1(C(=O)Nc3ccc(C#CCCO)cc31)[C@H]2c1ccc(O)cc1`, the z-score was -0.501 (inactive). In the case of `O=C1NC(=O)C2C1C=CC(C(O)c1ccc([N+](=O)[O-])cc1)N2Nc1ccccn1` (configuration not stated), the z-score is reported as -0.713 (inactive). In the case of `O=C1C2C=CC(C(O)c3ccc([N+](=O)[O-])cc3)N(Nc3ccccc3F)C2C(=O)N1c1ccccc1` (configuration not stated), the z-score is reported as -2.27 (inactive). In the case of `COc1ccc([Si](C)(C)[C@@H]2[C@@H](CC(=O)N(CCO)Cc3ccccc3)O[C@]3(C(=O)N(Cc4ccc(I)cc4)c4ccccc43)[C@H]2C)cc1`, the z-score is reported as 0.448 (inactive). In the case of `CN1C(=O)C2C(C1=O)C1C=C(CCCO)C2C(C2CC2)N1Cc1cccc(OC(F)(F)F)c1` (configuration not stated), the z-score is reported as -0.423 (inactive). With `CCOC(=O)C[C@H]1[C@H](OC(=O)c2cc3ccccc3oc2=O)[C@@H](NC(=O)CC(C)C)c2cc(OCCCO)ccc2N1C(=O)Cc1ccc(OC)cc1` the z-score was -0.119 (inactive). In the case of `NC(=O)N1C(=O)C2C(C1=O)C1C=C(CCCO)C2C(C2CC2)N1Cc1sc2ccccc2c1Cl` (configuration not stated), the z-score is reported as 0.0485 (inactive). With `COCCn1c(C(=O)N(C)C)cc2c1C[C@H]1CN(C(=O)c3ccccc3)[C@@](Cc3ccc(OC)cc3)(C(=O)OC)[C@@H]21` the z-score was -0.722 (inactive).

Test: basal RPMI8226 mitochondrial membrane potential changes, profiling panel, cell-based, JC-1 fluorescence, 24 h, 100 nL compound (AID 1169)
Conditions: RPMI8226 myeloma, JC-1 mitochondrial potential fluorescence, higher = more signal
With `CCCNC(=O)[C@@]1(Sc2ccc(C)cc2)CC(=O)N(Cc2ccccc2Cl)[C@@H]1c1ccc(CO)cc1I` the z-score was -0.547. For `C=CCN1Cc2ccccc2[C@H]2OC(c3ccc(OCCCO)cc3)=N[C@@]2(CCS(=O)(=O)c2ccccc2)C1=O`, the z-score was -0.798. Work on `[N-]=[N+]=Nc1ccccc1C[C@]1(C(=O)N2CCOCC2)N=C(c2ccc(OCCCO)cc2)O[C@H]1c1ccccc1N=[N+]=[N-]` yielded a z-score of -1.01. Compound `C[C@]1(C(=O)O)c2ccccc2C(=O)N(Cc2cc(F)cc(C(F)(F)F)c2)[C@H]1c1ccc(CO)cc1` has a z-score of 0.383. In the case of `CC(C)c1nc2cc(Br)ccc2c(=O)o1`, the z-score is reported as 0.593. In the case of `CN(C)CCCC[C@@H]1NC(=O)[C@H]2C[C@@H](C(=O)O)[C@@H](c3ccc(O)cc3)N2C1=O`, the z-score is reported as -0.693. For `CN1C(=O)C2C(C3CC3)C=C3CN(Cc4cccc(Cl)c4)[C@@H]([C@@H](O)Cc4ccccc4)C3C2C1=O` (some centres not stated), the z-score was -0.426. Compound `C=CCC(OC(C)=O)[C@@H]1[C@@H](N(Cc2ccc(-c3cccc(C(F)(F)F)c3)o2)C(=O)c2ccc(-c3ccccc3)cc2)c2cc(OCCCO)ccc2N1C(=O)c1ccc2ccccc2c1` (some centres not stated) has a z-score of 0.677. For `CCCCC(O)C1C=CC2C(=O)N(c3ccccc3)C(=O)C2N1Nc1ccc(C#N)cc1` (configuration not stated), the z-score was -0.0799. `NC(=O)N1C(=O)C2C(C1=O)C1C=C(CCCO)C2C(c2ccc(CN3CCCC3)cc2)N1Cc1sc2ccccc2c1Cl` (configuration not stated) gave a z-score of 0.0845. In the case of `CC(C)=CCCC(C)=CC(O)C1C=CC2C(=O)NC(=O)C2N1Nc1ccccn1` (configuration not stated), the z-score is reported as 0.333. With `Cc1ccc(S[C@]2(C(=O)NCCCN(C)C)CC(=O)N(C3Cc4ccccc4C3)[C@@H]2c2ccc(CO)cc2I)cc1` the z-score was -0.201. Compound `COc1ccc(C#Cc2ccc3c(c2)[C@]2(C(=O)N3)[C@H](C(=O)O)[C@H]3C(=O)O[C@H](c4ccccc4)[C@H](c4ccccc4)N3[C@@H]2c2ccccc2OCCO)cc1` has a z-score of -0.823. `COc1ccc(CCNC(=O)[C@@H]2c3ccccc3C(=O)N(Cc3ccccc3OC)[C@H]2c2ccc(CO)cc2)cc1` showed a z-score of -0.167. In the case of `C=CCC(OC(C)=O)[C@@H]1[C@@H](N(Cc2cccc3ccccc23)C(=O)Cc2ccc(OC)cc2)c2cc(OCCCO)ccc2N1C(=O)Cc1ccc2ccccc2c1` (some centres not stated), the z-score is reported as -0.226. `CC(C)(C)OC(=O)CC[C@@]1(C(=O)NCCN2CCOCC2)N=C(c2ccc(OCCCO)cc2)O[C@@H]1c1ccccc1CN=[N+]=[N-]` showed a z-score of -0.29. Work on `CC(C)NC(=O)[C@@]1(C)c2ccccc2C(=O)N(Cc2ccccc2)[C@H]1c1ccc(CO)cc1` yielded a z-score of -0.197. `CN(C)c1ccc(C(O)C2C=CC3C(=O)N(Cc4ccccc4)C(=O)C3N2n2cnnc2)cc1` (configuration not stated) gave a z-score of -0.203. In the case of `COc1ccc(C(=O)Nc2ccc(CN3C(=O)[C@@]4(O[C@@H](CCn5cc(CCO)nn5)[C@H]([Si](C)(C)c5ccc(OC)cc5)[C@H]4C)c4ccccc43)cc2)cc1`, the z-score is reported as -0.913. With `CC(C)C[C@H]1NC(=O)C([C@@H](C)OCc2ccccc2)NC(=O)[C@@]23C(=O)N[C@@H](Cc4ccccc4)C2[C@H](C)[C@@]2(C)O[C@H]2C3/C=C/C/C=C\CNC1=O` (some centres not stated) the z-score was -0.872. In the case of `COc1ccc([Si](C)(C)[C@@H]2[C@@H](CC(=O)N3CCC[C@H]3CO)O[C@]3(C(=O)N(Cc4cccc(N5CCCCC5=O)c4)c4ccccc43)[C@H]2C)cc1`, the z-score is reported as -1.12. For `CO[C@H]1O[C@H](CO)[C@@H](OC(=O)Nc2ccccc2-c2ccccc2)[C@H](OC(=O)Nc2ccccc2)[C@H]1OC(=O)Nc1ccccc1`, the z-score was -0.747. In the case of `CCCCC(O)C1C=CC2C(=O)N(c3ccccc3)C(=O)C2N1Nc1ccc([N+](=O)[O-])cc1` (configuration not stated), the z-score is reported as -0.147. In the case of `C=CCNC(=O)[C@@H]1[C@H]2C(=O)O[C@H](c3ccccc3)[C@H](c3ccccc3)N2[C@H](c2ccc(OCCO)cc2)[C@@]12C(=O)Nc1ccc(C#CC3(O)CCCCCC3)cc12`, the z-score is reported as -0.862. Compound `CN1C(=O)C2C(C1=O)C1C=C(c3ccc(CO)cc3)C2C(C2CC2)N1C` (configuration not stated) has a z-score of 0.178. With `COC(=O)[C@@]1(Cc2ccc(F)cc2)[C@H]2c3cc(C(=O)N4CCCC4)n(Cc4ccccn4)c3C[C@H]2CN1C(=O)c1ccccc1` the z-score was -0.116. `NC(=O)N1C(=O)C2C(C1=O)C1C=C(CCCO)C2C(c2ccc(CN3CCCC3)cc2)N1Cc1cc2c(cc1Br)OCO2` (configuration not stated) gave a z-score of 0.159. Compound `CCCCN1CC=CC23O[C@@H]4/C=C\CCCOC(=O)C4[C@H]2C(=O)N(C(CO)C(C)C)[C@@H]3C1=O` (some centres not stated) has a z-score of -0.4. In the case of `O=C1O[C@H](c2ccccc2)[C@H](c2ccccc2)N2[C@H]1[C@@H](C(=O)N1CCN(c3ncccn3)CC1)[C@]1(C(=O)Nc3ccc(C#CCCO)cc31)[C@H]2c1ccc(O)cc1`, the z-score is reported as -0.443. `O=C1NC(=O)C2C1C=CC(C(O)c1ccc([N+](=O)[O-])cc1)N2Nc1ccccn1` (configuration not stated) showed a z-score of -0.284. For `O=C1C2C=CC(C(O)c3ccc([N+](=O)[O-])cc3)N(Nc3ccccc3F)C2C(=O)N1c1ccccc1` (configuration not stated), the z-score was -0.268. In the case of `COc1ccc([Si](C)(C)[C@@H]2[C@@H](CC(=O)N(CCO)Cc3ccccc3)O[C@]3(C(=O)N(Cc4ccc(I)cc4)c4ccccc43)[C@H]2C)cc1`, the z-score is reported as -1.2. `CN1C(=O)C2C(C1=O)C1C=C(CCCO)C2C(C2CC2)N1Cc1cccc(OC(F)(F)F)c1` (configuration not stated) gave a z-score of -0.00892. For `CCOC(=O)C[C@H]1[C@H](OC(=O)c2cc3ccccc3oc2=O)[C@@H](NC(=O)CC(C)C)c2cc(OCCCO)ccc2N1C(=O)Cc1ccc(OC)cc1`, the z-score was 0.421. `NC(=O)N1C(=O)C2C(C1=O)C1C=C(CCCO)C2C(C2CC2)N1Cc1sc2ccccc2c1Cl` (configuration not stated) gave a z-score of -0.0842. Work on `COCCn1c(C(=O)N(C)C)cc2c1C[C@H]1CN(C(=O)c3ccccc3)[C@@](Cc3ccc(OC)cc3)(C(=O)OC)[C@@H]21` yielded a z-score of 0.0961.
